Measurements from PubChem BioAssay (NCI).
Where “and” joins values, the source holds several entries; their conditions need not be identical. Identical values can stand only once. Compounds without any hit were thinned out: in the full panel of roughly 79,000, 15% have a hit. More than one record can exist for a structure, and the calls need not agree. Calls of active or inactive are those of the source. No stated cut-off is given here; in the data, active means growth inhibition above about 70%; inactive means the rest.

Legend:
[1] = NCI Yeast Anticancer Drug Screen. Data for the rad50 strain (AID 155);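 further: 0% = growth of vehicle-only cultures of the same strain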; settings: S. cerevisiae rad50 strain growth inhibition; at 50.0 µM; stronger effect = higher value
How it was run: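 Readout: growth inhibition relative to vehicle-treated cultures. Compound exposure was carried out in a genetically defined yeast strain deficient in DNA damage repair.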

[2] = NCI Yeast Anticancer Drug Screen. Data for the mec2-1 strain (AID 157); settings: S. cerevisiae mec2-1 strain, at 50.0 µM, stronger effect = higher value
How it was run: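 Cells of the genetically defined mec2-1 yeast strain are incubated with test compound. Inhibition of growth is calculated against vehicle-treated controls.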

[3] = NCI Yeast Anticancer Drug Screen. Data for the sgs1 mgt1 strain (AID 161);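 further: 0% = growth of cultures given vehicle only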; settings: S. cerevisiae sgs1 mgt1 strain, at 50.0 µM, stronger effect = higher value
How it was run: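 Test agents were incubated with a DNA-repair-mutant yeast strain. Growth was then read and compared against vehicle-treated controls.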

[4] = NCI Yeast Anticancer Drug Screen. Data for the cln2 rad14 strain (AID 165);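 further: 0% = growth equal to vehicle treated cultures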; settings: S. cerevisiae cln2 rad14 strain, at 50.0 µM, stronger effect = higher value
How it was run: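 The screen exposed genetically defined yeast (cln2 rad14) to test compounds and scored growth inhibition relative to vehicle-treated controls.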

[5] = NCI Yeast Anticancer Drug Screen. Data for the bub3 strain (AID 167); settings: S. cerevisiae bub3 mutant strain, at 50.0 µM, stronger effect = higher value
How it was run: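 Readout: yeast growth inhibition, expressed relative to vehicle-only wells. The test organism is a mutant strain from a panel with lesions in DNA repair or checkpoint genes.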

[6] = NCI Yeast Anticancer Drug Screen. Data for the mlh1 rad18 strain (AID 175); settings: S. cerevisiae mlh1 rad18 strain growth inhibition; at 50.0 µM; stronger effect = higher value
How it was run: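 Compound-treated yeast growth, normalised to vehicle controls. Strain bears defined DNA repair mutations.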

Row | Compound | growth inhibition [1] | growth inhibition [2] | growth inhibition [3] | growth inhibition [4] | growth inhibition [5] | growth inhibition [6]
1 | O=[N+]([O-])c1ccc(N=Cc2ccc(Cl)cc2)cc1 | -0.2% (inactive) and 4.6% (inactive) | -6.05% (inactive) and 4.9% (inactive) | -23.2% (inactive) and -2.25% (inactive) | -0.2% (inactive) and -40.4% (inactive) | 5.85% (inactive) and 7.9% (inactive) | -4.15% (inactive) and -3.05% (inactive)
2 | COc1ccc2c(c1)-c1nn(CCCN(C)C)c3ccc([N+](=O)[O-])c(c13)N2 | 76.2% (active) and 67.2% (inactive) | 8% (inactive) and 12.3% (inactive) | 23.9% (inactive) and -28.4% (inactive) | 10.7% (inactive) and 20.6% (inactive) | 27.8% (inactive) and -60.1% (inactive) | 39.7% (inactive) and 28.5% (inactive)
3 | O=C1C(O)=C(Cl)C(=O)C(O)=C1Cl | 6.7% (inactive) and 13.6% (inactive) | 2.3% (inactive) and -26.3% (inactive) | -2.15% (inactive) and 25.3% (inactive) | -0.2% (inactive) and 5.3% (inactive) | 29.9% (inactive) and -11.3% (inactive) | -12.9% (inactive) and -3.2% (inactive)
4 | O=C(O)CSc1ccccc1C(=O)O | -1.35% (inactive) and -7.9% (inactive) | -11.9% (inactive) and -40.9% (inactive) | 1.6% (inactive) and -35.4% (inactive) | -27.9% (inactive) and 22.3% (inactive) | 6.15% (inactive) and -33.8% (inactive) | -17.9% (inactive) and -4.25% (inactive)
5 | CN(C)CC(O)c1cc2ccccc2c2ccccc12 (configuration not stated) | 3.3% (inactive) and -1.9% (inactive) | 22.6% (inactive) and -10.7% (inactive) | 3.4% (inactive) and -2.3% (inactive) | -8.8% (inactive) and -32.2% (inactive) | 18.4% (inactive) and -5.5% (inactive) | 8.65% (inactive) and -14.2% (inactive)
6 | OCC(O)C(O)C(O)C(O)[C@@H](O)c1nc2ccccc2[nH]1 (some centres not stated) | -5.1% (inactive) and -12.2% (inactive) | 3% (inactive) and -0.15% (inactive) | -2.75% (inactive) and -4.4% (inactive) | -34.5% (inactive) and -16.2% (inactive) | 2.8% (inactive) and 21.2% (inactive) | -3.8% (inactive) and 12.2% (inactive)
7 | O=c1c(O)c(-c2ccc(O)c(O)c2)oc2cc(O)ccc12 | -15.2% (inactive) and -57% (inactive) | -14.6% (inactive) and -40.4% (inactive) | -3.25% (inactive) and -24.9% (inactive) | 0.2% (inactive) and -25% (inactive) | -15.1% (inactive) and -48.1% (inactive) | -3.7% (inactive) and -37.3% (inactive)
8 | O=C(O)c1cc(N=Nc2ccc([N+](=O)[O-])cc2)ccc1O | 51.1% (inactive) and 26.6% (inactive) | -34% (inactive) and 8.2% (inactive) | -13.7% (inactive) and 12.2% (inactive) | 10.2% (inactive) and -34.8% (inactive) | 9.75% (inactive) and 27.4% (inactive) | 18.2% (inactive) and 49% (inactive)
9 | C=C1C[C@]23C[C@@]1(O)CC[C@H]2[C@@]12C=C[C@H](O)[C@@](C)(C(=O)O1)[C@H]2[C@@H]3C(=O)O | -20.4% (inactive) and -0.7% (inactive) | -39.5% (inactive) and -16.6% (inactive) | -31.1% (inactive) and -1.3% (inactive) | 0.4% (inactive) and 0.9% (inactive) | -51.8% (inactive) and -18.1% (inactive) | -52.4% (inactive) and -3% (inactive)
10 | Cc1ccc(S(=O)(=O)NC(C(=O)O)C(C)C)cc1 (configuration not stated) | 11.5% (inactive) and -39.5% (inactive) | 3.75% (inactive) and -12.9% (inactive) | -8.8% (inactive) and -51.1% (inactive) | -1.2% (inactive) and -20.2% (inactive) | 35% (inactive) and -16.2% (inactive) | 0.45% (inactive) and -18.9% (inactive)
11 | O=C(Oc1ccc(Cl)cc1Cl)Oc1ccc(Cl)cc1Cl | -16.8% (inactive) and -3.1% (inactive) | 11.6% (inactive) and 10% (inactive) | -0.9% (inactive) and -13.1% (inactive) | -13.1% (inactive) and -15.7% (inactive) | 14.2% (inactive) and 14.9% (inactive) | -14.5% (inactive) and 20.6% (inactive)
12 | O=C(O)/C=C/C=C/C(=O)O | -5.1% (inactive) and 14.2% (inactive) | -4.45% (inactive) and -10.2% (inactive) | -3.8% (inactive) and -1.95% (inactive) | 7.8% (inactive) and -17.9% (inactive) | -0.8% (inactive) and -14.6% (inactive) | -10.6% (inactive) and 2.75% (inactive)
13 | O=S(=O)(O)CCO | 13.6% (inactive) and -1.9% (inactive) | -8.35% (inactive) and -8.7% (inactive) | 20.7% (inactive) and 9.75% (inactive) | 19.1% (inactive) and 16.2% (inactive) | 0.3% (inactive) and -3.5% (inactive) | 2.25% (inactive) and 28% (inactive)
14 | CCCCCCCc1ccc(OC2OC(COC(C)=O)C(OC(C)=O)C(OC(C)=O)C2OC(C)=O)cc1 (configuration not stated) | -7% (inactive) and -26.1% (inactive) | -12.1% (inactive) and 13.8% (inactive) | -30.4% (inactive) and 1.4% (inactive) | -7.45% (inactive) and 37.9% (inactive) | 5.55% (inactive) and 9.7% (inactive) | -6% (inactive) and 10.6% (inactive)
15 | O=C1OC(=O)C2C3CCCCC3=C3CCCCC3C12 (configuration not stated) | 2.7% (inactive) and 11.1% (inactive) | 41.5% (inactive) and -8.4% (inactive) | -3.25% (inactive) and 4.25% (inactive) | 8.6% (inactive) and -9.1% (inactive) | 22.2% (inactive) and 3.9% (inactive) | -5.3% (inactive) and 13.6% (inactive)
16 | COc1ccc(NS(=O)(=O)c2ccccc2)cc1 | -3.55% (inactive) and -19.6% (inactive) | -2.7% (inactive) and -17.2% (inactive) | -3.2% (inactive) and -6.95% (inactive) | -20.7% (inactive) and -48.8% (inactive) | 1.55% (inactive) and 8.9% (inactive) | -6.3% (inactive) and -9.8% (inactive)
17 | CC(=O)N1CCN(C(C)=O)C2C1N(C(C)=O)CCN2C(C)=O (configuration not stated) | -11.7% (inactive) and 11.8% (inactive) | -18.9% (inactive) and -10.6% (inactive) | -24.6% (inactive) and 11.8% (inactive) | -20.1% (inactive) and 27% (inactive) | -19.6% (inactive) and 19.8% (inactive) | -17.1% (inactive) and 35.9% (inactive)
18 | CC(=O)N(O)CCCCCNC(=O)CCC(=O)N(O)CCCCCNC(=O)CCC(=O)N(O)CCCCCN | 12.6% (inactive) and 8% (inactive) | -9.65% (inactive) and -0.45% (inactive) | 2.1% (inactive) and -5.3% (inactive) | 6.9% (inactive) and 5.75% (inactive) | 9.55% (inactive) and 0.5% (inactive) | 11.4% (inactive) and 4.05% (inactive)
19 | CC/C(=N/NC(N)=O)C1=CCCCC1 | -5.6% (inactive) and 3.4% (inactive) | -3.7% (inactive) and -0.85% (inactive) | -1.5% (inactive) and -15.2% (inactive) | -35.5% (inactive) and -33.9% (inactive) | -15.2% (inactive) and -9.7% (inactive) | -0.4% (inactive) and -14.7% (inactive)
20 | COc1cc2c(cc1OC)C(=O)C1COC(=O)C1C2 (configuration not stated) | -17% (inactive) and 0.6% (inactive) | -18.8% (inactive) and -11.5% (inactive) | -8.7% (inactive) and 14.8% (inactive) | -11.9% (inactive) and 5.05% (inactive) | -6.2% (inactive) and -4.85% (inactive) | 0.55% (inactive) and 12.2% (inactive)
21 | Cc1c(C)[n+](=O)c2ccccc2n1[O-] | 15.9% (inactive) and 7.2% (inactive) | -19.1% (inactive) and -4% (inactive) | -7.6% (inactive) and 3.5% (inactive) | -20.6% (inactive) and -2.05% (inactive) | -18.1% (inactive) and -3.6% (inactive) | 5.4% (inactive) and 5.85% (inactive)
22 | CC(=O)OC(COC(=O)c1ccccc1)C(OC(C)=O)C(OC(C)=O)C(COC(=O)c1ccccc1)OC(C)=O (configuration not stated) | 3.7% (inactive) and 3.5% (inactive) | -7.8% (inactive) and 2.5% (inactive) | -7.65% (inactive) and -9.85% (inactive) | -18.9% (inactive) and -21.4% (inactive) | -3.3% (inactive) and -2.7% (inactive) | 5.45% (inactive) and 17% (inactive)
